# Reference: PubChem BioAssay (EPA / NIEHS)
# The source made the active and inactive calls. The calls were made as follows: active = hit-call score of the fitted dose curve at least 0.9, where 1 is the maximum; inactive = score below 0.9.
# Legend:
# [1] = ATG_CRE_CIS: Attagene CIS-FACTORIAL HepG2 Assay for human cAMP Responsive Element (CRE) binding protein 3 (AID 2282926); details: HepG2 CRE cis-reporter, Attagene multiplexed mRNA; actives raise or lower the signal
# Method in brief: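 HepG2 cells transiently transfected with cis-element-driven multiple reporter transcription units; CRE reporter mRNA measured 24 h after dosing by RT-PCR, 6-FAM labelling, HpaI digestion and capillary electrophoresis. Bidirectional fit versus DMSO baseline.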
# [2] = biological target: CCAAT/enhancer-binding protein beta (Homo sapiens) (UniProt P17676); experiment: ATG_C_EBP_CIS: Attagene CIS-FACTORIAL HepG2 Assay for human CCAAT/Enhancer Binding Protein (C/EBP) beta (AID 2282927); details: HepG2 Attagene cis-factorial transcription factor reporter; actives raise or lower the signal
# Method in brief: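 Endogenous transcription factor activity in human liver HepG2 cells is inferred from induction of a CEBPB-linked reporter mRNA. Exposure lasts 24 h; activity is fitted in both directions relative to DMSO.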
# [3] = ATG_DR4_LXR_CIS: Attagene CIS-FACTORIAL HepG2 Assay for human Liver X Receptor (LXR), DR4 submotif (AID 2282929); details: HepG2 Attagene DR4 cis-reporter, mRNA transcription; actives raise or lower the signal
# Method in brief: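 Fluorescence intensity of labelled reporter cDNA fragments, separated by capillary electrophoresis, gives the signal. HepG2 cells bearing cis-regulated reporter constructs were treated 24 h; activity fitted bidirectionally relative to DMSO negative control.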
# [4] = biological target: Aryl hydrocarbon receptor (Homo sapiens) (UniProt P35869); experiment: ATG_Ahr_CIS: Attagene CIS-FACTORIAL HepG2 Assay for human Aryl Hydrocarbon Receptor (Ahr) (AID 2282930); details: HepG2 AhR cis-factorial reporter transcription; actives raise or lower the signal
# Method in brief: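 Transient MRTU transfection of HepG2 → 24 h compound exposure → total RNA, oligo(dT) RT → PCR, 6-FAM extension, HpaI cut → CE fluorescence. DMSO = baseline; bidirectional curve fit.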
# [5] = ATG_AP_1_CIS: Attagene CIS-FACTORIAL HepG2 Assay for human Activator Protein 1 (AP-1) (AID 2282931); details: HepG2 Attagene cis-factorial AP-1 reporter mRNA; actives raise or lower the signal
# Method in brief: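 Multiplexed HepG2 reporter assay, 24 h dosing. mRNA induction detected by RT-PCR plus capillary electrophoresis. Activity fitted in both directions against DMSO.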
# [6] = ATG_AP_2_CIS: Attagene CIS-FACTORIAL HepG2 Assay for human Activator Protein 2 (AP-2) (AID 2282932); details: HepG2 AP-2 cis-reporter, Attagene transcription factor profiling; actives raise or lower the signal
# Method in brief: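 HepG2, transient MRTU transfection, cis-regulated reporters; 24 h compound exposure; RNA isolated, RT-PCR, 6-FAM labelling, HpaI digest, CE fluorescence. DMSO = negative control/baseline, bidirectional fit.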
# [7] = ATG_BRE_CIS: Attagene CIS-FACTORIAL HepG2 Assay for human Bone Morphogenetic Protein (BMP) Response Element (BRE) (AID 2282933); details: HepG2 BMP response element reporter, Attagene transcription factor profiling; actives raise or lower the signal
# Method in brief: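 Read-out: reporter mRNA induction quantified by RT-PCR and capillary electrophoresis after 24 h chemical exposure of transfected HepG2 cells. Endogenous factor activity on the BMP response element; gain or loss fitted against DMSO baseline.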
# [8] = biological target: Retinoic acid receptor alpha (Homo sapiens) (UniProt P10276); experiment: ATG_DR5_RAR_CIS: Attagene CIS-FACTORIAL HepG2 Assay for human Retinoic Acid Receptor Alpha (RARE), DR5 submotif (AID 2282934); details: HepG2 Attagene cis-factorial RARE DR5 reporter, mRNA; actives raise or lower the signal
# Method in brief: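 Transient MRTU transfection of HepG2; 24 h compound treatment; TriZol RNA, oligo(dT) RT, PCR, FAM labelling, capillary electrophoresis. Bidirectional fit vs DMSO. Endogenous TF activity at DR5 RARE.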
# [9] = biological target: Transcription factor E2F1 (Homo sapiens) (UniProt Q01094); experiment: ATG_E2F_CIS: Attagene CIS-FACTORIAL HepG2 Assay for human E2F Transcription Factor 1 (AID 2282935); details: HepG2 Attagene cis-reporter, E2F reporter RNA transcripts; actives raise or lower the signal
# Method in brief: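 Cis-element reporter mRNA induction in transiently transfected HepG2, 24 h exposure. Activity fitted in both directions relative to DMSO negative control.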
# [10] = ATG_E_Box_CIS: Attagene CIS-FACTORIAL HepG2 Assay for human Enhancer Box (E-box) (AID 2282936); details: HepG2 E-box cis-reporter transcription, actives raise or lower the signal
# Method in brief: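 Cells: HepG2 (human liver), transient MRTU transfection. Exposure 24 h. RNA → oligo(dT) RT → PCR → 6-FAM label → HpaI → CE. Activity fitted both directions relative to DMSO.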
# [11] = ATG_M_61_CIS: Attagene CIS-FACTORIAL HepG2 Assay for M61 Transcription Factor (Internal Marker) (AID 2282937); details: HepG2 Attagene CIS-FACTORIAL M61 internal marker reporter; actives raise or lower the signal
# Method in brief: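 Endogenous transcription factor activity in HepG2 is read through transiently transfected cis-element reporter units. After 24 h dosing, RNA undergoes reverse transcription, PCR and primer extension with 6-FAM before capillary electrophoresis; DMSO-referenced bidirectional fit.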
# [12] = ATG_EGR_CIS: Attagene CIS-FACTORIAL HepG2 Assay for human Early Growth Response 1 (EGR1) (AID 2282938); details: HepG2 Attagene CIS-FACTORIAL EGR reporter mRNA; actives raise or lower the signal
# Method in brief: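 Activity is taken as induction or loss of reporter mRNA versus DMSO, fitted bidirectionally. Transcripts from cis-regulated reporter units in transiently transfected HepG2 were measured after 24 h by RT-PCR with capillary electrophoresis.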
# [13] = ATG_CMV_CIS: Attagene CIS-FACTORIAL HepG2 Assay for human CMV (Internal Marker) (AID 2282928); details: HepG2 CMV promoter reporter, transcription factor profiling; actives raise or lower the signal;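 also: endpoint acts as a background internal control marker rather than a target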
# Method in brief: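 After transient transfection of HepG2 with reporter transcription units driven by cis-regulatory promoters, cells receive test chemical for 24 h. Labeled reporter amplicons, digested with HpaI, are sized and quantified by capillary electrophoresis against DMSO.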
# Aryl hydrocarbon receptor (Homo sapiens), sequence (P35869 whole entry, looked up): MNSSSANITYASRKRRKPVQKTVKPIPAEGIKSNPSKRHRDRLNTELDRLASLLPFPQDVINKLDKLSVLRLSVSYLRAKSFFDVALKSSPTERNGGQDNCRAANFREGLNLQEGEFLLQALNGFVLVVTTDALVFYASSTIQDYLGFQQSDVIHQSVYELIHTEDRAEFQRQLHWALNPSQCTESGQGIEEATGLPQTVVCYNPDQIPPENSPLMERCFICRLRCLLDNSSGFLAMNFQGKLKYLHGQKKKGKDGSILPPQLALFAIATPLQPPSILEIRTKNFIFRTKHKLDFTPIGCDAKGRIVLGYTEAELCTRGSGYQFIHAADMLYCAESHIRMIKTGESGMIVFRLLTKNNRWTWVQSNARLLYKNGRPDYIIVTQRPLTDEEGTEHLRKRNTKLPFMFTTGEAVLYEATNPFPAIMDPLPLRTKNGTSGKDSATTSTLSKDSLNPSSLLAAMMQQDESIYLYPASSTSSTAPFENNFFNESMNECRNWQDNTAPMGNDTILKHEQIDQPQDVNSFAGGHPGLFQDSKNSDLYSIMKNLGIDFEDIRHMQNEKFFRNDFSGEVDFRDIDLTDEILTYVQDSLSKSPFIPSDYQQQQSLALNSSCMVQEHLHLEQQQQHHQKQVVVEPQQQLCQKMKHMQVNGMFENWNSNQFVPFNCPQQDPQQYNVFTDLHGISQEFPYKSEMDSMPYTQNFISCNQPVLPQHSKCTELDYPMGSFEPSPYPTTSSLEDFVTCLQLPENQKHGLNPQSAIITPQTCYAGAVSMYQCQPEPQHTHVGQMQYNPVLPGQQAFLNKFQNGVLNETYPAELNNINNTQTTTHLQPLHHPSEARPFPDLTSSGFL
# Retinoic acid receptor alpha (Homo sapiens), sequence (P10276 whole entry, looked up): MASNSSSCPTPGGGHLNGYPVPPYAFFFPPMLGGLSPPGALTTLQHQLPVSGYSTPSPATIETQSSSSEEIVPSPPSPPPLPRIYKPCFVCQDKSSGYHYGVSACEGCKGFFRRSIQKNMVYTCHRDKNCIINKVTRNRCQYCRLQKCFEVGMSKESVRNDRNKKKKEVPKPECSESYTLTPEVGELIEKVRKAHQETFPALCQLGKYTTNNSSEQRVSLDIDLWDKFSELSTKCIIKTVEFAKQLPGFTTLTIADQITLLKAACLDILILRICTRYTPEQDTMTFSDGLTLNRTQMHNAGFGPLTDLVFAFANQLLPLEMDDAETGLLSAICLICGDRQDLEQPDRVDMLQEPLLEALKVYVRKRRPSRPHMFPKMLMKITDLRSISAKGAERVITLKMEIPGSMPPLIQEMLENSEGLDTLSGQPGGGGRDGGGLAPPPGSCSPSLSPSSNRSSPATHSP
# Transcription factor E2F1 (Homo sapiens), sequence (Q01094 whole entry, looked up): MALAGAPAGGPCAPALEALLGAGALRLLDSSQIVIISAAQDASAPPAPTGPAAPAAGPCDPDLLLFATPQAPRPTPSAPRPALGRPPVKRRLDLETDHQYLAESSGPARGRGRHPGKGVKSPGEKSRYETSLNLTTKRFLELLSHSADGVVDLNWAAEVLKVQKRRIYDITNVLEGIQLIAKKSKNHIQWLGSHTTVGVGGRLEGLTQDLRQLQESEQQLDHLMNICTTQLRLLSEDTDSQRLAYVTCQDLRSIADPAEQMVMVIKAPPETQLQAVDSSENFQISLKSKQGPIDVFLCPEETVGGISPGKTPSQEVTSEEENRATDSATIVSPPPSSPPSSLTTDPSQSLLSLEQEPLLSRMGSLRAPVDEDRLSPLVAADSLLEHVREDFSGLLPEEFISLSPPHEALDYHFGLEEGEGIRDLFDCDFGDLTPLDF
# CCAAT/enhancer-binding protein beta (Homo sapiens), sequence (P17676 whole entry, looked up): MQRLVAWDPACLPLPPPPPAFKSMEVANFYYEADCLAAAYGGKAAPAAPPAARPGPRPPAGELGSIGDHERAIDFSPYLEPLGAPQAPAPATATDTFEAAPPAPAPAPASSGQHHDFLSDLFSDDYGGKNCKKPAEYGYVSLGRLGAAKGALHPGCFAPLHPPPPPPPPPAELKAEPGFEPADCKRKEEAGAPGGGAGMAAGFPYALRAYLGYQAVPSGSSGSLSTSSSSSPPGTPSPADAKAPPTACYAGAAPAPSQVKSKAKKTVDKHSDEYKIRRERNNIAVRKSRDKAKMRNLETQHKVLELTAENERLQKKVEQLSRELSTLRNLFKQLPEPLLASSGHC
Compound,outcome [1],outcome [2],outcome [3],outcome [4],outcome [5],outcome [6],outcome [7],outcome [8],outcome [9],outcome [10],outcome [11],outcome [12],AC50 [3],AC50 [10],outcome [13],AC50 [5],AC50 [7],AC50 [4],AC50 [12]
O=NN1CCCCCCC1,inactive,inactive,inactive,inactive,inactive,inactive,inactive,inactive,inactive,inactive,inactive,inactive,,,,,,,
CC(c1ccccc1)(c1ccc(O)cc1)c1ccc(O)cc1,inactive,inactive,,inactive,,inactive,inactive,inactive,inactive,,inactive,,11.1 µM (active),16.9 µM (active),,,,,
Cc1ccc(CCl)cc1,inactive,inactive,inactive,inactive,inactive,inactive,inactive,inactive,inactive,,inactive,inactive,,,,,,,
C[C@H]1C(=O)O[C@@H]2CCN3CC=C(COC(=O)[C@](C)(O)[C@]1(C)O)[C@H]23,inactive,inactive,,inactive,,inactive,inactive,,inactive,,inactive,inactive,,,inactive,,,,
CC(C)(c1ccc(O)c(-c2ccccc2)c1)c1ccc(O)c(-c2ccccc2)c1,inactive,inactive,,inactive,inactive,inactive,inactive,inactive,inactive,inactive,inactive,,4.85 µM (active),,,,,,
Oc1cccc(-c2ccccc2)c1,inactive,inactive,inactive,inactive,,inactive,,inactive,inactive,,inactive,inactive,,,,65.1 µM (active),73.5 µM (active),,
O=C(NC(=O)c1c(F)cccc1F)Nc1cc(Cl)c(OC(F)(F)C(F)C(F)(F)F)cc1Cl (stereo unspecified),inactive,inactive,inactive,,,inactive,,inactive,inactive,inactive,inactive,inactive,,,,,,27.7 µM (active),
CCOc1cc(C=O)ccc1O,inactive,inactive,inactive,,inactive,inactive,,inactive,inactive,inactive,inactive,,,,,,,,
Cc1ccc(OP(=O)(Oc2ccc(C)cc2C)Oc2ccc(C)cc2C)c(C)c1,inactive,inactive,,inactive,inactive,inactive,inactive,inactive,inactive,,inactive,inactive,11.3 µM (active),25.1 µM (active),,,,,
C=C(C)[C@@H]1CC=C(C=O)CC1,inactive,inactive,inactive,,,inactive,inactive,inactive,inactive,,inactive,,,,,100 µM (active),,,
CCC[N+](CCC)(CCC)CCC,inactive,inactive,inactive,inactive,,inactive,inactive,,inactive,inactive,inactive,inactive,,,,,,,
C[As+](C)(C)CC(=O)[O-],inactive,inactive,inactive,inactive,inactive,inactive,,inactive,inactive,,inactive,inactive,,,,,,,
CN(C)c1ccc(N=O)cc1,inactive,inactive,,,inactive,inactive,inactive,inactive,inactive,,inactive,,9.26 µM (active),10.3 µM (active),,,,8.04 µM (active),13.5 µM (active)
